# Rows were chosen to be rich in hits. Some 27% of all compounds tested hit in one or more screens of this group.
# CYP2C19 inhib: blockers of cytochrome P450 2C19 activity – biochemical, luminescence, ADME assay, primary screen; P33261; CYP2C19 Supersomes, luciferin-H EGE luminescence, 30 min; inhibition, % at 5 µM; 96,000 compounds, 21% hits; AID 778, 2007;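 active = CYP2C19 inhibition above a set limit at 5 µM in the primary screen, cut at about 50% in these data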;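 note: plate controls were negative control wells for no effect and 2.5 mM tranylcypromine positive control for full effect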
# CYP2C19 act: human CYP2C19 activators, primary screen, biochemical, luminescence; 96,000 tested, under 10 active; recombinant CYP2C19, luciferin-H EGE luminescence; active compounds read high; 0 = fully inhibited enzyme, 1 = untreated enzyme; activation factor at 5 µM; Cytochrome P450 2C19 (Homo sapiens), P33261;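 active = activation factor of at least 2 at 5 µM in the primary screen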;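 note: 0 = wells with 2.5 mM tranylcypromine and 1 = vehicle-only wells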
# sEH act: soluble epoxide hydrolase activators, primary screen, biochemical, human sEH. Bifunctional epoxide hydrolase 2 (Homo sapiens), P34913. purified human sEH enzymatic activity, activator screen. 91,000 compounds, 0.04% hits. activation, % at 2 µM. AID 717, 2007; in the data active = activation above about 37%
# CYP2C9 inhib: blockers of cytochrome P450 2C9 activity – biochemical, luminescence, ADME assay, primary screen; 96,000 compounds, 20% hits; AID 777, 2007; P11712; inhibition, % at 5 µM; CYP2C9 Supersomes, luciferin-H conversion;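 active = blocking of liver enzyme CYP2C9 beyond about 50% at 5 µM, limit read from the data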
# Target sequence (P11712 whole entry, looked up): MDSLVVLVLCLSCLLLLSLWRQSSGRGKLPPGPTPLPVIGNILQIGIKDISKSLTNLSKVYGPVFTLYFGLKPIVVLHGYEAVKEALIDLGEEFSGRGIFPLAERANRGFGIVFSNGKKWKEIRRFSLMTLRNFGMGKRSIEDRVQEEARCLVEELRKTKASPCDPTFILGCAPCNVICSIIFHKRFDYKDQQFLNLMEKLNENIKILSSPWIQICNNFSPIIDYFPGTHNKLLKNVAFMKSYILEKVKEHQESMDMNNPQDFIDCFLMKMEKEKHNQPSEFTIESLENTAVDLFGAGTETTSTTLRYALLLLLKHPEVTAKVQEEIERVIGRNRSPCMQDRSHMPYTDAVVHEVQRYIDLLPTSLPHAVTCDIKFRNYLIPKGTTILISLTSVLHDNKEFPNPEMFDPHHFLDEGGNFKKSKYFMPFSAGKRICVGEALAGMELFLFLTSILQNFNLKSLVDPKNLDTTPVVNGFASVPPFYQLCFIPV
# CYP2C9 act: human CYP2C9 activators, primary screen, biochemical, luminescence; activation factor at 5 µM; Cytochrome P450 2C9 (Homo sapiens), P11712; AID 1024, 2008; 96,000 compounds, 1.4% hits; recombinant CYP2C9, luciferin-H conversion; active compounds read high; factor 1 = untreated enzyme, 0 = blocked;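 active = activation factor of 2 or more for CYP2C9 at a 5 µM dose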;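 note: 0 = sulfaphenazole-blocked wells and 1 = vehicle-only wells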
# sEH inhibitor: soluble epoxide hydrolase inhibitors, primary screen, biochemical, human sEH. recombinant human sEH enzymatic activity assay. inhibition, % at 2 µM. 91,000 compounds, 0.34% hits. Bifunctional epoxide hydrolase 2 (Homo sapiens), P34913. AID 707, 2007; in the data active = inhibition above about 80%
# * marks the source's active call; other numbers are inactive results; . = no result given.
SMILES,CYP2C19 inhib,CYP2C19 act,sEH act,CYP2C9 inhib,CYP2C9 act,sEH inhibitor
Cc1cc2ccccn2c1C(=O)c1nc(N2CCOCC2)ncc1Cl,46,0.5,7,-2,1,-7
Cc1ccc(Sc2c(C)[nH]n(C(C)(C)C)c2=O)cc1,88*,0.1,-10,87*,0.1,10
CCC(Oc1ccccc1)C(=O)Nc1nnc(C)s1 (stereo unspecified),41,0.6,3,63*,0.4,1
O=C(Nc1ccccc1Cl)N1CCN(c2ccc3nnc(-c4ccc(F)cc4)n3n2)CC1,31,0.7,.,66*,0.3,.
CSc1nc(N2CCOCC2)c2c(c1C#N)CC(C)(C)OC2,61*,0.4,-4,97*,0,3
COc1ccc(N2CCN(C(=S)Nc3cc(C)cc(C)c3)CC2)cc1,11,0.9,15,-3,1,-12
Cc1cccc(N2CSC3=C(C#N)C(c4ccc(C)o4)CC(=O)N3C2)c1 (stereo unspecified),42,0.6,-3,86*,0.1,6
CN1CCN(C(=O)CCCOc2ccc(Cl)cc2Cl)CC1,67*,0.3,4,-25,1.3,-3
Cc1ccc(-c2cc(C(=O)N/N=C/c3c(C)nn(C)c3C)c3ccccc3n2)c(C)c1,94*,0.1,15,96*,0,-14
Cn1nc(-c2ccc(Cl)cc2)c2cc(C(=O)NCC3CCCO3)sc21 (stereo unspecified),28,0.7,4,53*,0.5,-3
CCCCNC(=O)c1ccccc1NC(=O)CCSc1ccccc1,93*,0.1,10,81*,0.2,-8
CCCc1cc(=O)[nH]c(SCc2cc(C(=O)OC)c(C)o2)n1,77*,0.2,0,87*,0.1,0
COc1cccc(O[C@@H]2O[C@@H]3COC(C)(C)O[C@H]3[C@H](O)[C@H]2NC(C)=O)c1,.,.,6,.,.,-4
Cc1ccc(C(C)C)c(OCc2ccc(-c3nnco3)cc2)c1,86*,0.1,.,40,0.6,.
CC(=O)N1CCCc2cc(S(=O)(=O)N(CC(C)C)CC(C)C)ccc21,9,0.9,.,2,1,.
O=C(Nc1ncc2c(n1)-c1ccccc1OC2)c1ccccc1Cl,14,0.9,-1,30,0.7,-2
CCOC(=O)C1=C(C)N=C2SCCC(=O)N2C1c1sccc1C (stereo unspecified),-1,1,-13,4,1,13
CCc1c(C)n2nc(C)cc2[nH]c1=O,-21,1.2,-2,-33,1.3,-2
CCN(CC)c1ccc(C(=S)N2CCN(c3ccccc3)CC2)cc1,24,0.8,.,2,1,.
CCN(CC)C(=O)c1ccc(CS(=O)(=O)c2ccc(OC)cc2)o1,.,.,-1,.,.,1
CCOc1ccc(OCc2ccc(C(=O)Nc3cccnc3)o2)cc1,27,0.7,-5,29,0.7,8
Cn1c(CCC(=O)Nc2ccc(N3CCOCC3)cc2)nc(=O)c2ccccc21,4,1,.,4,1,.
Cc1cc(N2CCN(c3ccccc3)CC2)n2cc(-c3ccccc3)nc2n1,49,0.5,-3,44,0.6,5
O=C(NCc1ccc2c(c1)OCO2)c1cccc(S(=O)(=O)N2CCOCC2)c1,14,0.9,-47,35,0.6,48
C#CC[N+](C)(C)C(C#Cc1ccccc1)CC=C (stereo unspecified),-8,1.1,3,3,1,-2
SMILES,CYP2C19 inhib,CYP2C19 act,sEH act,CYP2C9 inhib,CYP2C9 act,sEH inhibitor
CCc1ccccc1N1CSC2=C(C#N)C(c3ccccc3F)CC(=O)N2C1 (stereo unspecified),82*,0.2,.,94*,0.1,.
Cc1c(C(=O)OCCOc2ccccc2)[nH]c2c1C(=O)CCC2,91*,0.1,-8,91*,0.1,10
CC(C)NC(=O)CCNS(=O)(=O)c1ccc(Br)cc1,50*,0.5,9,-76,1.8,-8
CCOC(=O)C(C(=O)Nc1cccc(C)c1)C1CCCCC1 (stereo unspecified),82*,0.2,-10,55*,0.4,7
CC(C)(Oc1ccc(Cl)cc1)C(=O)NCc1ccco1,11,0.9,-4,52*,0.5,4
O=C(c1ccccc1)N1CCN(C(=O)c2ccccc2Br)CC1,56*,0.4,15,31,0.7,-16
COc1cccc(NC(=O)C(C#N)Cc2ccncc2)c1 (stereo unspecified),100*,0,13,77*,0.2,-13
O=C(CSc1nc2ccccc2c(=O)n1-c1ccccc1)N1CCN(CCO)CC1,7,0.9,3,12,0.9,-4
CCN(CC)S(=O)(=O)c1ccc2oc(C(=O)NCCCN3CCOCC3)c(C)c2c1,21,0.8,-18,23,0.8,20
c1ccc(CSc2nncn2-c2ccccn2)cc1,88*,0.1,1,19,0.8,0
Oc1ccc2ccccc2c1C=Nc1ccccc1-c1nc2ccccc2[nH]1,45,0.6,-7,95*,0.1,8
O=C(NCc1ccc2c(c1)OCO2)c1cccc(S(=O)(=O)N2CCCCC2)c1,.,.,-48,.,.,50
O=C(NCc1ccc2c(c1)OCO2)c1cc2ncc(Br)cn2n1,11,0.9,.,21,0.8,.
CCCOc1ccc(CC(CC(=O)O)(C(=O)O)C(=O)O)cc1,1,1,-11,-6,1.1,12
O=S(=O)(c1ccc2ccccc2c1)N(CC(O)CN1CCOCC1)c1ccccc1 (stereo unspecified),11,0.9,-6,20,0.8,9
COc1cc(C2Nn3c(nnc3-c3ccccc3OC)S2)ccc1O (stereo unspecified),.,.,-8,.,.,11
Cc1nn2c(-c3ccc(Cl)cc3Cl)nnc2s1,52*,0.5,14,13,0.9,-15
CCCCOc1ccc(S(=O)(=O)N2CCCCCC2)cc1,93*,0.1,6,94*,0.1,-5
COc1ccccc1NC(=O)c1ccc(S(=O)(=O)N2CCOCC2)cc1,14,0.9,-15,-249,3.5*,18
COc1cccc(C(=O)C2CN(c3ccccc3)CC2c2ccc(Cl)cc2)c1 (stereo unspecified),4,1,-2,22,0.8,2
CCOC(=O)Cc1csc(NC(=O)Cc2cccs2)n1,22,0.8,-6,46,0.5,6
CCc1c(C)nc2ncnn2c1N1CCC(C(=O)Nc2ccc(C)cc2)CC1,29,0.7,-83,59*,0.4,83*
Fc1ccc(-c2nnc3ccc(N4CCc5ccccc5C4)nn23)cc1,57*,0.4,-10,86*,0.1,9
CC(C)(C)NC(=O)CN(C(=O)CSc1nnc(COc2ccccc2)o1)c1cccc(F)c1,15,0.9,8,45,0.6,-7

# Source: PubChem (several laboratories)
